# Screens (PubChem BioAssay)
# Hits are enriched below; roughly 3% of the tested compounds scored in any of these assays.
# p53null 32C tox: selectivity test: cytotoxicity in p53 null cells, permissive temperature; H1299-neo p53 null cells, ATP luminescence, 24 h, 32C; Potency, µM (series often up to 46.1 µM), most hits filed as cytotoxic; actives 0.62% (n = 55,000); AID 903; also: nearly all actives have a fitted effect of over 55% in size
#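 ATP-content luminescence in p53-null H1299-neo cells after 24 h compound exposure (up to 46 uM) at 32C permissive temperature; 0% and 100% killing set by DMSO and 100 uM tamoxifen; Hill-equation AC50.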
# pS6 MEF inh: reduces mTORC1 signaling in Tsc2 and p53 null MEF cells | Tsc2-/- p53-/- MEF, phospho-rpS6 immunofluorescence/PI, 24 h | Potency, µM (doses to about 38.3 µM), most hits filed as inhibitors | actives 0.78% (n = 44,000) | AID 493208; also: nearly all actives have a fitted effect of over 50% in size
#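 Cell-based qHTS: Tsc2-/- p53-/- MEF, 24 h cpd, 37 °C; fix/perm, anti-phospho-S6 Alexa-488 + PI; Acumen 488 nm scan; pS6/PI ratio, % positive cells; rapamycin 7.5 nM = inhibition ref; PI count = viability.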
# S16 viability: cytotoxicity in S16 Pmp22-F2sN Schwann cells | Potency, µM (doses to about 57.5 µM), actives largely listed as cytotoxic | actives 0.48% (n = 43,000) | S16 Pmp22-F2sN Schwann cells viability, CellTiter-Glo, 24 h; also: nearly all actives have a fitted effect of over 65% in size
#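 Luminescence from CellTiter-Glo, read by CCD camera after a 15 min room-temperature incubation, served as the viability signal. Reporter Schwann cells (S16 Pmp22-F2sN) had been treated with pin-transferred compounds for 24 h at 37C.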
# p53null 39C tox: kills p53 null cells at the nonpermissive temperature | H1299 p53-null (neo) cells, 39C, ATPlite viability, 24 h | Potency, µM (top dose mostly 46.1 µM), most hits filed as cytotoxic | actives 0.97% (n = 55,000); also: nearly all actives have a fitted effect of over 50% in size
#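 Cells seeded at 600/well, 37C overnight. Compound added (up to 46 uM), plates shifted to 39C for 24 hr. ATPlite added, luminescence read after 20 min at room temperature.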
# SKOV3 invasion: inhibitors of ovarian cancer cell adhesion and invasion in omental model; SKOV3ip1-GFP adhesion/invasion on 3D omental model, fluorescence; Potency, µM (doses to about 45.8 µM), hits mostly inhibitors; AID 1963576; actives 0.1% (n = 46,000); also: nearly all actives have a fitted effect of over 65% in size
#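 Primary human omental fibroblast/mesothelial 3D culture pre-formed 48 h. SKOV3ip1-GFP cells added with compounds (0.36-46 umol/L), incubated 2 h RT/16 h 37 C, fixed; GFP cells quantified at 488/509 nm.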
# PMP22 txn prim: modulators of PMP22 gene transcription in S16 Schwann cells | S16 Pmp22-F2sN Schwann cells, FLuc/NLuc coincidence luminescence, 24 h | Potency, µM (top dose mostly 57.5 µM), usual class: inhibitors | actives 2% (n = 43,000) | AID 1508649; active = clear falling dose curves in both reporters; inconclusive = both reporters move, but less clearly or upward; inactive = either reporter flat; the % is the NLuc reporter signal
#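 Rat S16 Pmp22-F2sN cells, 500-1,000/well in phenol red-free DMEM + 10% FBS, compound-treated 24 h (37C, 5% CO2). Luminescence: FLuc read, Stop&Glo added, NLuc read.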
# NLuc saturating: inhibits NanoLuc at saturating substrate, PMP22 counter-screen; actives 4% (n = 690); Potency, µM (highest dose often 57.5 µM), most hits filed as inhibitors; shares compounds with PMP22 txn prim; Secreted NLuc enzyme (filtered S16 cell medium), Nano-Glo luminescence
# NLuc Km counter: inhibits NanoLuc under Km conditions, PMP22 counter-screen. shares compounds with PMP22 txn prim. secreted NLuc enzyme, coelenterazine luminescence, Km conditions. Potency, µM (top dose mostly 57.5 µM), usual class: inhibitors. actives 5% (n = 690). AID 1508639
# FLuc counter: firefly luciferase enzyme inhibition artifact for PMP22 screen. shares compounds with PMP22 txn prim. purified P. pyralis FLuc, luminescence, 10 min. Potency, µM (doses to about 57.5 µM), actives largely listed as inhibitors. 690 tested, under 10 active
# Target sequence (P08659 whole entry, looked up): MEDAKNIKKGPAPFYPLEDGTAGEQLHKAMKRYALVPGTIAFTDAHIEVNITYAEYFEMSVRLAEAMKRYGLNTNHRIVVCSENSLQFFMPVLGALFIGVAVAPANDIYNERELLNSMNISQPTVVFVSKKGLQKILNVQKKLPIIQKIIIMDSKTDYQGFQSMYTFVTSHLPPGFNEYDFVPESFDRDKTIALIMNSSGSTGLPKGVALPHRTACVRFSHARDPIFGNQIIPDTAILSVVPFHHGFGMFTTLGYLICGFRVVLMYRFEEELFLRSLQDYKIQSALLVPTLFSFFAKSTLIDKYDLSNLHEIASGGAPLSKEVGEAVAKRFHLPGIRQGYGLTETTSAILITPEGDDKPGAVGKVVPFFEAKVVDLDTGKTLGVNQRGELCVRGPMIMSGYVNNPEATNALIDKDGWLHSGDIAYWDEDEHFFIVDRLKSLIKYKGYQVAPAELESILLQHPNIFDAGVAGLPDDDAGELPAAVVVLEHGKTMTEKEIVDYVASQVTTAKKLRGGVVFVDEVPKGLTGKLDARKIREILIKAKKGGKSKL
# S16 viab conf: confirmation of cytotoxicity in S16 Pmp22-F2sN Schwann cells (luciferase reporters placed in the Pmp22 gene). Potency, µM (highest dose often 57.5 µM), hits mostly cytotoxic. AID 1508641. shares compounds with PMP22 txn prim. actives 7% (n = 690). S16 Schwann cells viability, CellTiter-Glo ATP luminescence, 24 h
# PMP22 txn conf: PMP22 transcription modulation, confirmatory; shares compounds with PMP22 txn prim; S16 Schwann cells Pmp22-F2sN, dual luciferase, 24 h; Potency, µM (highest dose often 57.5 µM), usual class: inhibitors; actives 22% (n = 690); AID 1508646; active = clear falling dose curves in both reporters; inconclusive = both reporters move, but less clearly or upward; inactive = either reporter flat; the % is the FLuc reporter signal
# PMP22 prot conf: confirmation of modulators of rat PMP22 protein expression; shares compounds with PMP22 txn prim; S16 Schwann cells Pmp22-HiBiT, luminescence, 48 h; Potency, µM (titrated, usually from 27.9 µM), hits mostly inhibitors; 95 tested, under 10 active; AID 1508647
# A number is an active result; . = inactive; ? = inconclusive; / = no result given. Unless noted, calls follow the shape of the dose curve; as a rule, active = well fitted curve in the direction sought with a large enough effect; inconclusive = small, poorly fitted or top-dose-only effect, or another doubt; inactive = no such curve, though single readings can be large; an effect the other way counts as inactive or inconclusive.
SMILES,p53null 32C tox,pS6 MEF inh,S16 viability,p53null 39C tox,SKOV3 invasion,PMP22 txn prim,NLuc saturating,NLuc Km counter,FLuc counter,S16 viab conf,PMP22 txn conf,others
Cc1ccc(S(=O)(=O)c2nc(-c3ccc(F)cc3)oc2SCC(N)=O)cc1,.,/,/,.,/,/,/,/,/,/,/,
CC(C)=CCCC(C)=CCCC(C)=CCSc1ccccc1C(=O)O,/,/,/,/,.,/,/,/,/,/,/,
O=C(Cn1c(-c2cccs2)cc2ccccc21)NCCCN1CCN(c2ccc(F)cc2)CC1,.,?,.,.,.,10µM,.,.,.,?,?,PMP22 prot conf=?
CCCSc1ncc(Cl)c(C(=O)Nc2ccc(S(=O)(=O)N3CCCCC3C)cc2)n1 (configuration not stated),.,.,?,.,.,11µM,.,.,.,.,?,
O=C(CCS(=O)(=O)c1nc(-c2cccs2)cc(C(F)(F)F)n1)Nc1ccc(F)c(Cl)c1,.,.,?,?,?,15µM,.,?,.,?,13µM,PMP22 prot conf=?
Cc1cc(NC(=O)C2CCCN(S(=O)(=O)c3cccc4nonc34)C2)ccc1Br (configuration not stated),.,.,?,.,.,18µM,.,.,.,.,17µM,PMP22 prot conf=.
O=C(Cn1c(-c2cccs2)cc2cc(F)ccc21)NCCCN1CCN(c2ccccc2F)CC1,.,?,?,.,.,?,/,/,/,/,/,PMP22 prot conf=?
Cc1ccc(NC(=O)c2cccc(C(C)(C)C#N)c2)cc1Nc1ccc2ncn(C)c(=O)c2c1,/,/,/,/,.,/,/,/,/,/,/,
OCc1ccccc1O[C@@H]1O[C@H](CO)[C@H](O)[C@H](O)[C@H]1O,/,/,/,/,.,/,/,/,/,/,/,
O=S(=O)(NCC(c1ccco1)S(=O)(=O)c1cccs1)c1ccc(Cl)cc1 (configuration not stated),.,18.5µM,.,.,.,15µM,?,?,.,.,7.56µM,PMP22 prot conf=.
CNC(=O)c1cc2ccccc2o1,.,/,/,.,/,/,/,/,/,/,/,
CCc1ccccc1NC(=O)c1ccc2nc(C(C)C)oc2c1,.,.,?,.,?,17µM,?,?,.,.,.,
O=C(CSc1nc2c(sc3ccccc32)c(=O)n1CCCC(=O)NC1CCCC1)Nc1ccc(F)cc1,.,.,?,.,.,?,.,.,.,.,11µM,
O=c1cc(-c2cccc3c2Sc2ccccc2S3)oc(N2CCOCC2)c1,/,/,/,/,.,/,/,/,/,/,/,
O=C(NOCC(O)CO)c1cc(Br)c(F)c(F)c1Nc1ccc(I)cc1F (configuration not stated),/,/,/,/,.,/,/,/,/,/,/,
Cc1ccc(Cn2c(=O)n(Cc3ccccc3)c(=O)c3c(C)c(C)sc32)cc1,.,.,.,.,.,.,/,/,/,/,/,
